Bioassay records deposited in PubChem BioAssay by National Center for Advancing Translational Sciences (NCATS).
PTHR1 ag = PTHR1 (human) receptor agonism; hit rate 0.075% among 410,000; AID 743266; Potency, µM (highest dose often 115 µM), without a hit: at the highest dose activation, hits mostly activators; HEK293 GP2 PTHR1 cells, GloSensor cAMP luminescence, 1 h; also: nearly all actives have a fitted effect of over 55% in size
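HEK-293-derived GP2 cells expressing PTHR1 and a GloSensor cAMP reporter, 3,000/well, plated overnight, given luciferin plus IBMX (each 0.5 mM as added) for 1 h at 37 °C, then compound for 1 h at 37 °C. Luminescence was read after 15 min at room temperature.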
GLP1R cytotox = cytotoxicity counter-screen for GLP-1 receptor inverse agonists | HEK293 cAMP-luciferase reporter cells, luminescence, 24 h | Potency, µM (series often up to 38.3 µM), for inactives: at the highest dose activity change, negative = inhibition, usual class: inhibitors | hit rate 0.13% among 410,000 | AID 624418;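 also: loss of luciferase light is scored as toxicity; % is scaled to controls: 0 for no effect and ±100 for the full control effect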
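Seeding density was 200 cells/uL; after overnight-length (12 h) culture, 23 nL compounds went on for 24 h at 37 °C. Readout used a luciferase detection reagent, luminescence taken after 12 min at room temperature.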
GLP-1R agonist = activates the human GLP-1 receptor. P43220. HEK293 GLP-1R CRE-luciferase, luminescence, 4-6 h; cells express a hypersensitive GLP-1R form. Potency, µM (titrated, usually from 45.6 µM), for the others: at the top dose activation, hits mostly activators. hit rate 0.007% among 380,000; also: % of control where 0% means no effect
Target sequence (P43220 whole entry, looked up): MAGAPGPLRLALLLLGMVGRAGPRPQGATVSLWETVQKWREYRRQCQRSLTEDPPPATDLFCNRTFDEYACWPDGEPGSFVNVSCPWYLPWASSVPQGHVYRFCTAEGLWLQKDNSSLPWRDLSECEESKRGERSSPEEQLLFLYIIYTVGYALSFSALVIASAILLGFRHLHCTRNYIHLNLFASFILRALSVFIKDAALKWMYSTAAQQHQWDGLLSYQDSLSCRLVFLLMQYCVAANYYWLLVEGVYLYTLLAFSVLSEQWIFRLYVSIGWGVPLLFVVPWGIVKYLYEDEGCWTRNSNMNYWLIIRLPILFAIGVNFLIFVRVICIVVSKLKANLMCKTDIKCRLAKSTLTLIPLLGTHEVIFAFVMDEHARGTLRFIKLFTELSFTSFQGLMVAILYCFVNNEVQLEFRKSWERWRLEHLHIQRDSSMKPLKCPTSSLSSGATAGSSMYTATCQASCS
GLP-1R inv ag = acts as inverse agonist at human GLP-1 receptor | P43220 | HEK293 GLP-1R CRE-luciferase, luminescence, 24 h; GLP-1R form is constitutively active | Potency, µM (top dose mostly 38.3 µM), for inactives: top-dose activity change, negative = inhibition, most hits filed as inhibitors | hit rate 1.6% among 410,000 | AID 624417; also: % is scaled to controls: 0 for no effect and ±100 for the full control effect; nearly all actives have a fitted effect of over 55% in size
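HEK293 cells stably co-expressing a cAMP-responsive luciferase reporter and constitutively active GLP-1R were seeded, incubated 12 h, then exposed to compounds for 24 h at 37 C. Luminescence was read 12 min after detection reagent; inverse agonists lower signal.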
Numbers without * were called inactive; [ ] = another dose, or the depositor's remark. Hits are enriched below; roughly 1.7% of the tested compounds scored in any of these assays. Calls follow the shape of the dose curve; as a rule, active = well fitted curve in the direction sought with a large enough effect; inconclusive = small, poorly fitted or top-dose-only effect, or another doubt; inactive = no such curve, though single readings can be large; an effect the other way counts as inactive or inconclusive. Potency is read from the fitted curve at half-maximal effect.

Results for CCCCc1c(C)nn(-c2nnc3c4ccccc4n(CC)c3n2)c1C ?
PTHR1 ag: -33.3%; GLP1R cytotox: 10µM*; GLP-1R agonist: -3.3%; GLP-1R inv ag: 10µM*

How did CCn1c(=O)c2cc(C(=O)NCCc3ccc(OC)c(OC)c3)sc2c2ccccc21 do in these assays?
PTHR1 ag: -49.5%; GLP1R cytotox: 0.2%; GLP-1R agonist: -0.1%; GLP-1R inv ag: 4.2%

What do the screens show for `Cc1ccc(-c2cccc(C3CC=CC4C3C(=O)N(Cc3ccccc3)C4c3cc(C)ccc3F)c2)cc1` (stereo unspecified)?
PTHR1 ag: -39.4%; GLP1R cytotox: -20.4%; GLP-1R agonist: -4.1%; GLP-1R inv ag: 4.47µM*

How did CC(C)C[C@H](NC(=O)[C@H](CCc1ccccc1)NC(=O)CN1CCOCC1)C(=O)N[C@@H](Cc1ccccc1)C(=O)N[C@@H](CC(C)C)C(=O)[C@@]1(C)CO1 do in these assays?
GLP-1R agonist: -5.6%

What do the screens show for `COc1cc(CNC(=O)C2CCCCN2S(=O)(=O)c2ccc(F)cc2)cc(OC)c1OC` (stereo unspecified)?
PTHR1 ag: inactive; GLP1R cytotox: -2.4%; GLP-1R inv ag: -11.9%

How did Fc1ccc(CNc2ncnc3c2c(-c2ccccc2)cn3-c2ccccc2)cc1 do in these assays?
PTHR1 ag: inactive; GLP1R cytotox: -2.0%; GLP-1R inv ag: inconclusive

What do the screens show for `O=S(=O)(NCc1c(Cl)cccc1Oc1ccccc1)c1ccccc1`?
PTHR1 ag: -23.7%; GLP1R cytotox: 24.0%; GLP-1R agonist: 5.2%; GLP-1R inv ag: 10µM*

How did CCOC(=O)C1(CCOc2ccccc2)CCN(Cc2cccc(-n3cccn3)c2)CC1 do in these assays?
PTHR1 ag: -53.3%; GLP1R cytotox: -11.5%; GLP-1R agonist: -4.5%; GLP-1R inv ag: 5.01µM*

How did O=C(Nc1ccc(Cl)c(Cl)c1)N1CCC(c2ccccc2)C1 (stereo unspecified) do in these assays?
PTHR1 ag: -27.3%; GLP1R cytotox: -8.6%; GLP-1R inv ag: inconclusive

How did O=C(Nc1ccccn1)c1csc2c1CCCC2 do in these assays?
PTHR1 ag: -4.3%; GLP1R cytotox: 6.4%; GLP-1R agonist: 17.3%; GLP-1R inv ag: 0.4%

Results for Cc1ccc(-n2c(Cl)c(Cl)nc(Cl)c2=O)cc1 ?
PTHR1 ag: -7.4%; GLP1R cytotox: 2.82µM*; GLP-1R agonist: -5.6%; GLP-1R inv ag: inconclusive

How did CC(C)(C)OC(=O)N1CCC(c2c(C(=O)NC3CCN(Cc4ccccc4)CC3)cnn2-c2ccc(F)cc2F)CC1 do in these assays?
PTHR1 ag: inactive; GLP1R cytotox: 1.1%; GLP-1R inv ag: -11.0%

How did Clc1ccc(CN2C3=NCCCN3c3ccccc32)cc1Cl do in these assays?
PTHR1 ag: inactive; GLP1R cytotox: -23.8%; GLP-1R agonist: 3.1%; GLP-1R inv ag: 11.2µM*

How did CCc1ccc2[nH]c(=O)c(CN(CCN(CC)CC)C(=O)NC3CCCCC3)cc2c1 do in these assays?
PTHR1 ag: inactive; GLP1R cytotox: inconclusive; GLP-1R agonist: 8.8%; GLP-1R inv ag: 10µM*

Results for CN(C)C(=S)SC(=S)N(C)C ?
GLP-1R agonist: -3.4%

Results for Cc1ccc(C(C)C)c(OCCOCCN2CCNCC2)c1 ?
PTHR1 ag: -5.6%; GLP1R cytotox: 9.7%; GLP-1R agonist: -1.4%; GLP-1R inv ag: -74.2%

How did COc1cc(OC)cc(C2=Cc3ccc(OC)cc3C(CC(C)=O)N2c2ccc(C#CC3(O)CCCCC3)cc2)c1 (stereo unspecified) do in these assays?
PTHR1 ag: -22.2%; GLP1R cytotox: -0.6%; GLP-1R agonist: 0.4%; GLP-1R inv ag: inconclusive

Results for CCCCC(=O)N(C)c1c(CC)nc2c(OCc3ccc(C(F)(F)F)cc3)cccn12 ?
PTHR1 ag: inactive; GLP1R cytotox: -12.4%; GLP-1R agonist: -3.8%; GLP-1R inv ag: 11.2µM*

Results for COC(=O)CC1Oc2ccc(F)cc2-n2cc(-c3ccc(C)cc3)nc21 (stereo unspecified) ?
PTHR1 ag: -1.2%; GLP1R cytotox: 1.7%; GLP-1R agonist: 3.7%; GLP-1R inv ag: -15.5%

How did Cc1cccc2c1N(Cc1ccccc1OCCC(C)C)C(=O)C2=O do in these assays?
PTHR1 ag: -13.3%; GLP1R cytotox: -2.1%; GLP-1R inv ag: 6.9%

Results for COc1ccc(NC(=O)CC2C(=O)N(Cc3cccs3)C(=S)N2C(C)C)cc1 (stereo unspecified) ?
PTHR1 ag: -2.5%; GLP1R cytotox: -6.3%; GLP-1R agonist: 10.0%; GLP-1R inv ag: inconclusive

How did COc1ccccc1-c1noc(-c2ccc(NCc3ccco3)c([N+](=O)[O-])c2)n1 do in these assays?
PTHR1 ag: inactive; GLP1R cytotox: 5.5%; GLP-1R inv ag: 22.1%

What do the screens show for `CCCCOc1ccc(CSC2=NCCN2)cc1[N+](=O)[O-]`?
PTHR1 ag: -49.6%; GLP1R cytotox: inconclusive; GLP-1R agonist: -5.6%; GLP-1R inv ag: 10µM*

Results for O=C1C(Nc2ccccc2)=C/C(=N/S(=O)(=O)c2cccs2)c2ccccc21 ?
PTHR1 ag: inactive; GLP1R cytotox: 4.47µM*; GLP-1R agonist: -36.7%; GLP-1R inv ag: inactive

What do the screens show for `CCOC(=O)C1(Cc2cccc(OC)c2)CCN(Cc2ccc(C)s2)CC1`?
PTHR1 ag: -89.2%; GLP1R cytotox: inconclusive; GLP-1R agonist: 3.2%; GLP-1R inv ag: 10µM*

How did CC1CCCCC1NC(=S)Nc1ccc(Cl)cc1Cl (stereo unspecified) do in these assays?
PTHR1 ag: -32.0%; GLP1R cytotox: inconclusive; GLP-1R agonist: 0.6%; GLP-1R inv ag: 11.2µM*

How did CCOC(=O)c1ccc(Nc2nc(-c3cccnc3)nc3ccccc23)cc1 do in these assays?
PTHR1 ag: -9.1%[57.5 µM]; GLP1R cytotox: -8.5%; GLP-1R agonist: 4.4%; GLP-1R inv ag: 8.91µM*

Results for COc1cccc(CN2CCC(N(CCc3ccccc3)Cc3ccccc3)CC2)c1OC ?
PTHR1 ag: inactive; GLP1R cytotox: -0.8%; GLP-1R agonist: -9.2%; GLP-1R inv ag: 10µM*

How did COc1ccc(S(=O)(=O)N2c3cc(C)ccc3OCC2C(C)(C)C)cc1 (stereo unspecified) do in these assays?
PTHR1 ag: -29.4%; GLP1R cytotox: -22.0%; GLP-1R agonist: -0.5%; GLP-1R inv ag: 5.01µM*

How did O=C(c1cc(S(=O)(=O)N2CCOCC2)ccc1F)N(CCc1ccccc1)Cc1ccccc1 do in these assays?
PTHR1 ag: inactive; GLP1R cytotox: -2.6%; GLP-1R agonist: 6.3%; GLP-1R inv ag: 10µM*

Results for O=C(/C=C\Nc1ccccn1)c1ccccc1 ?
PTHR1 ag: -9.3%; GLP1R cytotox: 2.8%; GLP-1R agonist: -36.1%; GLP-1R inv ag: inconclusive

How did COc1ccc(C2(O)CCN(CC(=O)Nc3nc(-c4ccccc4)cs3)CC2)cc1 do in these assays?
PTHR1 ag: -26.5%; GLP1R cytotox: -18.0%; GLP-1R agonist: -1.0%; GLP-1R inv ag: 7.08µM*

What do the screens show for `Cc1ccc(N=Nc2c(C)[nH]n(C(N)=S)c2=O)cc1C`?
PTHR1 ag: -76.7%; GLP1R cytotox: inconclusive; GLP-1R agonist: -3.8%; GLP-1R inv ag: 0.501µM*
